Pf apPOL block = Pf-apPOL inhibitors, biochemical, fluorescence; Plasmodium falciparum apicoplast DNA polymerase (apPOL); Recombinant Pf-apPOL, molecular beacon fluorescence, 1.5 h; AID 1794808, 2022; inhibition, % at 10 µM; actives 0.25% (n = 210,000)
mHTT-CaM PPI inh = mutant huntingtin-calmodulin interaction inhibitors – biochemical, AlphaScreen, primary screen | inhibition, % at 15 µM | AID 1671202, 2021 | AlphaScreen His-mHTT/GST-CaM binding, luminescence | P42858 | actives 3.6% (n = 190,000);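 further: 0% = both proteins with DMSO and 100% = one protein alone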
Starred values were filed as active, the others as inactive; x = not tested or not shown; ! = not active in a repeat. Shown is part of a subset that was picked to be rich in hits. No stated cut-off is given here; in the data, active means inhibition above about 50%; inactive means the rest.

SMILES	Pf apPOL block	mHTT-CaM PPI inh
CC(C)c1ccc(-n2ccnc(NC(=O)Nc3ccccc3)c2=O)cc1	-0.1	-0.1
CCOC(=O)c1ccccc1NC(=O)N1CCc2cn(C)c3cccc(c23)C1	2.1	19.7
Nc1cccc2c1NC(c1ccc(Cl)cc1)C1CCCC21 (stereo unspecified)	-4.4	90.3*
O=C(Nc1nnc(-c2ccno2)o1)c1ccc2c(c1)OCO2	39.8	96.3*
N#CC1=C(N)N(c2ccc(Br)cc2F)C2=C(C(=O)CCC2)C1c1cccs1 (stereo unspecified)	-0.3	54.0*
O=C(Cc1ccccc1)NC(NCc1ccco1)C(Cl)(Cl)Cl (stereo unspecified)	-4.3	-3.0
Cc1cc(C)c([N+](=O)[O-])c(C)n1	2.5	x
S=C1NCN(CCc2ccccc2)CN1CCc1ccccc1	x	-1.4
Cc1cc(=O)n2[nH]cc(C(=O)NCc3ccccc3)c2n1	-11.0	5.0
O=C(Nc1nnc(CCS(=O)(=O)c2ccccc2)o1)C1COc2ccccc2O1 (stereo unspecified)	6.7	65.3*
Cc1c(C(=O)Nc2nc(-c3ccc(Br)cc3)cs2)cccc1[N+](=O)[O-]	-4.0	5.1
O=[N+]([O-])c1ccc(S(=O)(=O)N2CCN(c3ccccn3)CC2)cc1	-1.1	-0.3
CCCCC[C@@H](C)N1C[C@@H](COCc2ccccc2)Oc2cc(N3CCC[C@@H]3CO)ccc2S1(=O)=O	-5.5	21.9
COC(=O)c1ccc(Oc2c(C)oc3c4c(ccc3c2=O)OCN(C2CCS(=O)(=O)C2)C4)cc1 (stereo unspecified)	-2.2	0.0
COc1cccc(C(=O)Nc2cccn3nc(C4CC4)nc23)c1	4.7	18.7
CC(CCc1ccccc1)NC(=O)CC1CCN(C(=O)C2CCCCC2)CC1 (stereo unspecified)	5.9	56.5*
CCN(CC)c1ccc(NC(=O)c2cn(CC)c3nc(C)ccc3c2=O)c(C)c1	1.0	15.0
CC1CCCCC1NC(=O)CSc1nnc(COc2ccc3c(c2)CCCC3)o1 (stereo unspecified)	-7.5	0.8
CCN(CC)CCCNC(=O)Cc1cn(C)c2ccccc12	-4.3	5.0
OC1CCN(Cc2ccc(Br)cc2)CC1	-6.2	-0.4
COc1ccc(C(Nc2cc(C)ccn2)c2ccc3cccnc3c2O)cc1O (stereo unspecified)	-17.7	100.0*
CCN(CC)C(=O)CNC(=O)c1nn(-c2ccc(OC)c(OC)c2)c(=O)c2ccccc12	-8.2	9.0
O=C(Cn1cnc([N+](=O)[O-])n1)Nc1cc(Oc2cccc(Cl)c2)cc([N+](=O)[O-])c1	3.0	62.0*
Cc1nn(Cc2ccc(F)cc2)c(C)c1NC(=O)c1noc2c1CCCCC2	-5.4	53.2*
Cc1ccc(C(=O)N2CCC(CCNC(=O)c3cccc(C)c3)CC2)cc1	-0.6	17.4
SMILES	Pf apPOL block	mHTT-CaM PPI inh
O=C(Nc1nnc(SCc2c(F)cccc2Cl)s1)c1cc(-c2ccco2)on1	61.3*	17.8
Brc1ccc(-c2cc3n(c2)CCn2cccc2-3)cc1	-8.6	84.0*
CSc1ccc(NC(=O)C2CC(=O)N(c3ccc4c(c3)CCN4C(C)=O)C2)cc1 (stereo unspecified)	2.3	-6.3
O=[N+]([O-])c1ccc(N2CCNCC2)cc1NC1C2CC3CC(C2)CC1C3 (stereo unspecified)	-0.1	82.2*
O=C1CC(c2ccco2)CC2=C1C(c1ccc(Cl)cc1)C1=C(N2)c2ccccc2C1=O (stereo unspecified)	-3.2	64.0*
CCN(CC)CCNC(=O)C1CCCN(c2ncc(-c3ccccc3)cn2)C1 (stereo unspecified)	-2.7	-11.1
O=C(Nc1ccc(N2CCOCC2)c(Cl)c1)c1ccccc1	-155.9	-6.7
Cc1ccc2nc(Cc3ccccc3)c(NC(=O)C3CCCCC3)n2c1	29.4	53.9*
CC(NC(=O)c1cc2c(=O)n3ccccc3nc2n(Cc2ccco2)c1=N)c1ccccc1 (stereo unspecified)	-2.2	51.0*
CCN(CC)C(=O)CSc1nc2n[nH]c(C)c2c(=N)n1-c1ccc(C)c(Cl)c1	-3.4	14.0
O=S(=O)(Cc1ccc(Cl)cc1)N1CCc2nc(-c3ccc(F)cc3)ncc2C1	2.8	-0.1
Cc1noc(C2CN(Cc3cc(Br)ccc3F)C2)n1	-8.1	-14.4
COc1ccc(OC)c(S(=O)(=O)n2cc([N+](=O)[O-])cn2)c1	-11.3	100.0*
COc1ccc(CNC(=O)C2CC(c3ccccc3OC)=NO2)cc1 (stereo unspecified)	-5.3	-0.3
COc1ccc(NC(=O)CSc2ncccn2)cc1	2.1	-2.4
N#CC(=CNCc1cccnc1)S(=O)(=O)Cc1ccc(Cl)cc1	-6.6	x
O=S1(=O)C2(Cl)CCC1(Cl)C(Cl)=C2Cl	-8.8	27.0
CC(C)(C)n1nc2c(c1NC(=O)c1cccc(F)c1)CS(=O)C2 (stereo unspecified)	0.6	4.0
O=C1OC(c2cccc(F)c2)=N/C1=C\c1cccs1	7.5	24.0
O=C(Nc1c2c(nn1-c1ccc(F)cc1)CS(=O)(=O)C2)c1cccs1	-3.7	3.0
CSc1ccc(N2CC(c3nnc(NC(=O)c4cccs4)o3)CC2=O)cc1 (stereo unspecified)	0.7	63.5*
